Some test systems named below: NCI-H23 lung; NCI-H226 lung; NCI-H322M lung; HOP-62 NSCLC; NCI-H460 lung; HOP-92 NSCLC; NCI-H522 lung; A549/ATCC NSCLC; 786-0 renal; COLO 205 colon; DU-145 prostate; K-562 leukemia; MALME-3M melanoma; MDA-MB-231 breast; RXF 393 renal; SF-268 CNS; SF-295 CNS; SF-539 CNS; UACC-257 melanoma.
What all share (experiment): NCI-60 one-dose screen, 48 h (100 = growth as untreated, 0 = no growth, -100 = all killed)
What all share (conditions): 10 µM unless noted

About 83,000 compounds went through this panel and 20% of them were active in at least one assay; those are over-represented in the sample as a whole.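 Testing used 96-well plates and a 48-hour single-concentration exposure. Example: -40 means 40% of the starting cells died.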 Values without a mark were called inactive. The source made the active and inactive calls. Rule for the calls: active = growth percent below 10; inactive = the rest.

`CNC=O`: the growth was 85.7% in the experiment on NCI-H23 lung; 102% in the experiment with NCI-H226 lung; 97.5% in the experiment on NCI-H322M lung; 107% with HOP-62 NSCLC; 101% in the experiment on NCI-H460 lung; 92% with HOP-92 NSCLC. Also, the growth in the experiment on NCI-H522 lung is 94.9%; with A549/ATCC NSCLC, 88.8%; in the experiment on 786-0 renal it was 102%; in the experiment with COLO 205 colon, 97.7%; in the experiment on DU-145 prostate, 77.9%; in the experiment on K-562 leukemia, 107%. Besides, the growth in the experiment with MALME-3M melanoma is 97%; in the experiment with MDA-MB-231 breast it was 98.7%; in the experiment on RXF 393 renal, 42.3%; in the experiment with SF-268 CNS, 99.3%; in the experiment with SF-295 CNS, 96.8%; with SF-539 CNS it was 88.8%. In the experiment on UACC-257 melanoma, the growth is 91.1%.

Take `CCCCNC(=O)NS(=O)(=O)c1ccc(N2N=C(c3ccc(C)cc3C)CC2c2ccc(N(C)C)cc2)cc1` (stereo unspecified): the growth was 69.5% in the experiment with NCI-H23 lung; 82.9% with NCI-H226 lung; 87.4% in the experiment with NCI-H322M lung; 88.6% in the experiment with HOP-62 NSCLC; 39.2% in the experiment with NCI-H460 lung; 71.5% in the experiment with HOP-92 NSCLC. Moreover, the growth in the experiment on NCI-H522 lung was 50%; in the experiment on A549/ATCC NSCLC, 40.6%; in the experiment on 786-0 renal, 53.1%; with COLO 205 colon, 75.6%; in the experiment on DU-145 prostate, 84.8%; with K-562 leukemia, 44.4%. Also, the growth with MALME-3M melanoma is 101%; in the experiment on MDA-MB-231 breast, 80.1%; in the experiment on RXF 393 renal, 79.5%; in the experiment on SF-268 CNS, 79.9%; in the experiment with SF-539 CNS, 62.6%; in the experiment on UACC-257 melanoma it was 66.1%.

For the molecule `CC1(C)CC(=O)c2c(ccc(C(=O)C[C@H](N)CO)c2N)O1`, the growth was 54.4% in the experiment with NCI-H23 lung; 58.3% with NCI-H226 lung; 15% with NCI-H322M lung; 22% with HOP-62 NSCLC; 6.79% (active) with NCI-H460 lung; 53.7% in the experiment with HOP-92 NSCLC. Moreover, the growth is 46.2% in the experiment on NCI-H522 lung; 34.7% in the experiment on A549/ATCC NSCLC; 77.5% in the experiment with 786-0 renal; 47% in the experiment on COLO 205 colon; 38% in the experiment on DU-145 prostate; 37.1% with K-562 leukemia. Moreover, the growth was 48.6% in the experiment on MALME-3M melanoma; 54.6% in the experiment with MDA-MB-231 breast; 44.1% in the experiment on RXF 393 renal; 34.2% in the experiment on SF-268 CNS; 42.9% in the experiment with SF-295 CNS; 23.7% with SF-539 CNS. The growth with UACC-257 melanoma was 49.1%.

With `COc1ccc(OC)c(Nc2nc3nonc3nc2Nc2cc(OC)ccc2OC)c1`, the growth in the experiment with NCI-H23 lung is 50%; in the experiment with NCI-H226 lung, 50.3%; in the experiment on NCI-H322M lung it was 68.6%; with HOP-62 NSCLC it was -12.8% (active); in the experiment with NCI-H460 lung, 22%; in the experiment on HOP-92 NSCLC it was 13.2%. For the same molecule, the growth in the experiment with NCI-H522 lung is 37.7%; with A549/ATCC NSCLC, 20.7%; in the experiment on 786-0 renal, -23.8% (active); with COLO 205 colon, 93.7%; in the experiment with DU-145 prostate it was 55.5%; with K-562 leukemia, 75.5%. In addition, the growth in the experiment with MALME-3M melanoma is 29.9%; in the experiment on MDA-MB-231 breast, -1.9% (active); with RXF 393 renal it was 14.8%; in the experiment on SF-268 CNS it was 45.6%; in the experiment on SF-295 CNS, 77.9%; in the experiment on SF-539 CNS, 9.98% (active). Moreover, the growth in the experiment with UACC-257 melanoma is 52.1%.

`CN(C)c1ccc(-c2cc(-c3ccc(Nc4nc(Nc5ccccc5)nc(Nc5ccc(Cl)cc5)n4)cc3)nc(N)n2)cc1`: the growth was 48% in the experiment with NCI-H23 lung; 59% in the experiment on NCI-H226 lung; 66.3% with NCI-H322M lung; 33.1% in the experiment with HOP-62 NSCLC; 41.7% with NCI-H460 lung; -3.41% (active) with HOP-92 NSCLC. In addition, the growth is 55.6% in the experiment on NCI-H522 lung; 43.4% with A549/ATCC NSCLC; 10.6% in the experiment on 786-0 renal; 58.1% in the experiment on COLO 205 colon; 61.4% in the experiment with DU-145 prostate; 10.8% with K-562 leukemia. Moreover, the growth in the experiment on MALME-3M melanoma was 57%; with MDA-MB-231 breast, 41.8%; in the experiment on RXF 393 renal, 53.8%; in the experiment on SF-268 CNS, 50.8%; in the experiment with SF-295 CNS, 36.5%; with SF-539 CNS, 60.8%. For the same molecule, the growth in the experiment with UACC-257 melanoma was 55.3%.

On to `CC1=CC(=O)C(C(C)C)=CC1=Nc1cc(Br)c(O)c(Br)c1`, for which the growth is 25.7% with NCI-H23 lung; 84.1% with NCI-H226 lung; 53.6% in the experiment on NCI-H322M lung; 12.7% in the experiment with HOP-62 NSCLC; 5.15% (active) in the experiment on NCI-H460 lung; 35.5% in the experiment with HOP-92 NSCLC. Also, the growth in the experiment with NCI-H522 lung was 55%; with A549/ATCC NSCLC it was 28.2%; in the experiment with 786-0 renal, 9.71% (active); with COLO 205 colon, 144%; in the experiment with DU-145 prostate, 3.08% (active); in the experiment on K-562 leukemia, 0.315% (active). For the same molecule, the growth was 96.6% in the experiment on MALME-3M melanoma; 7.91% (active) in the experiment with MDA-MB-231 breast; 5.99% (active) in the experiment with RXF 393 renal; 27% in the experiment with SF-268 CNS; 17% in the experiment on SF-295 CNS; -33.6% (active) in the experiment on SF-539 CNS. In addition, the growth in the experiment with UACC-257 melanoma is 95.5%.

On to `CCCc1cc(=O)oc2c3c(c4c(c12)OC(C)(C)C=C4)O[C@@H](C)[C@H](C)C3=O`, for which the growth is 61.1% with NCI-H23 lung; 89.8% in the experiment on NCI-H226 lung; 81% in the experiment on NCI-H322M lung; 102% with HOP-62 NSCLC; 60.5% with NCI-H460 lung; 43.7% with HOP-92 NSCLC. In addition, the growth in the experiment with NCI-H522 lung was 71.9%; in the experiment with A549/ATCC NSCLC it was 64.5%; in the experiment with 786-0 renal, 72.8%; in the experiment on COLO 205 colon, 74.8%; in the experiment on DU-145 prostate, 79.4%; with K-562 leukemia, 47.6%. For the same molecule, the growth is 90% in the experiment with MALME-3M melanoma; 71.9% with MDA-MB-231 breast; 18.4% in the experiment with RXF 393 renal; 86.4% with SF-268 CNS; 69.9% in the experiment with SF-295 CNS; 81% with SF-539 CNS. For the same molecule, the growth with UACC-257 melanoma is 55.1%.

Turning to `O=C(Nc1cccc2[nH]c(C(F)(F)F)nc12)c1cc(Cl)ccc1Cl`, the growth with NCI-H23 lung is -3.56% (active); in the experiment with NCI-H226 lung, 34.4%; in the experiment with NCI-H322M lung, 45.9%; in the experiment on HOP-62 NSCLC it was 32.1%; in the experiment on NCI-H460 lung it was 17.2%; in the experiment on HOP-92 NSCLC it was -11% (active). Further, the growth in the experiment on NCI-H522 lung is -13.2% (active); in the experiment with A549/ATCC NSCLC, 19.8%; in the experiment on 786-0 renal, 47.1%; with COLO 205 colon, 24.6%; with DU-145 prostate, 53.7%; with K-562 leukemia, 19.8%. Also, the growth was 16.1% with MALME-3M melanoma; 40.6% with MDA-MB-231 breast; 41.1% in the experiment with RXF 393 renal; 44.6% with SF-268 CNS; 29.2% in the experiment with SF-295 CNS; 52.9% with SF-539 CNS. Besides, the growth in the experiment with UACC-257 melanoma is 28.7%.

(Values after PubChem BioAssay (NCI).)
